In all, about 420,000 compounds went through this assay and about 50,000 (12%) were called active. About 26% were inconclusive and are not listed. Only a selection was taken, and actives are over-represented in it overall. Unmarked numbers belong to inactive results. Calls follow the shape of the dose curve; as a rule, active = well fitted inhibition curve with a large enough effect; inconclusive = small, poorly fitted or top-dose-only effect; inactive = flat fitted curve, though single readings scatter.
experiment: qHTS for Inhibitors of human tyrosyl-DNA phosphodiesterase 1 (TDP1): qHTS in cells in presence of CPT; settings: chicken DT40 Tdp1-/-;hTDP1 cells + 20 nM CPT, ATP luminescence, 48 h; series mostly up to 46.2 µM; activity change, negative = growth inhibition: at the top concentration; also: nearly all actives have a fitted effect of over 55% in size
In short: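 Cell growth measured by CellTiter-Glo luminescence after a minimum 48 h, 37 C compound exposure with 20 nM CPT in Tdp1-knockout DT40 cells stably expressing hTDP1, seeded 400/well; qHTS titration format.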
% is scaled to controls: 0 for no effect and ±100 for the full control effect; potency is read from the fitted curve at half-maximal effect.

SMILES | activity change, negative = growth inhibition | Potency
Cc1nn(Cc2ccccc2)c(C)c1C(=O)NCCN1C(=O)S/C(=C\c2ccc(F)cc2)C1=O |  | 16.4 µM (active)
Cc1ccc(C(=O)NCC(=O)O)cc1S(=O)(=O)N1CCCCC1 | 12.1% | 
O=C(NCCc1ccccc1)C1CC1 | 1.38% | 
Cc1cc(NC(=O)CSc2ncc(C(F)(F)F)cc2Cl)no1 | 2.58% | 
CCOC(=O)CN1C(C(=O)c2ccccc2)=C(OC(=O)C(C)(C)C)c2ccccc2S1(=O)=O |  | 20.6 µM (active)
O=C(COC(=O)c1cccc(Cl)c1)Nc1ccc2[nH]c(=O)[nH]c2c1 | -11.5% | 
Cc1ccc(C)c(N2CCN(Cc3nnc(-c4ccccc4)o3)CC2)c1 | -20.2% | 
COc1ccc(C/C(C)=N/NC(=O)c2cc(C)oc2C)cc1 | 0.402% | 
COCCN1C(=O)C(=O)/C(=C(/O)c2ccc(S(=O)(=O)N3CCOCC3)cc2)C1c1ccc(O)c(OC)c1 (centres undefined) | 2.61% | 
COc1ccc(NC(=O)NCCN2CCN(c3ccc(C)cc3)CC2)c(Cl)c1 | -18.8% | 
COc1ccc(S(=O)(=O)N(CCCN2CCCC2=O)Cc2cc3c(C)ccc(C)c3[nH]c2=O)cc1 | -28.9% | 
COCCn1c(-c2ccc(OC)c(OC)c2)nc2ccccc21 | -3.14% | 
Cn1nccc1NC(=O)CC(CC(=O)O)c1ccccc1 (centres undefined) | 7.18% | 
COc1ccc2c(c1)c1nc3n(c(=O)c1n2CC(=O)Nc1ccccc1)CCS3 | 0.0881% | 
O=C(COC(=O)c1c(Cl)cccc1Cl)Nc1cccc(S(=O)(=O)NC2=NCCCCC2)c1 | -27.6% | 
Cc1ccc(S(=O)(=O)N2[C@@H](c3ccccc3F)C(C(=O)O)=CC[C@H]2c2ccc(Cl)cc2)cc1 | -19.3% | 
C=CCn1c(CCNC(=O)c2cccs2)n[nH]c1=S | -7.48% | 
CCOc1cc(/C=C(/C#N)c2ccc(Cl)cc2)cc(Cl)c1OCC(=O)O | -4.71% | 
O=C(Nc1ccccc1F)c1ccc(Cn2cc(Br)cn2)cc1 | -29.2% | 
O=C(c1cn(-c2ccccc2)nc1-c1cccnc1)N1CCCCC1 | 0.912% | 
COc1ccc(CC(=O)Nc2ccc(C(=O)NC(C)(C)C)cc2)cc1 | -12.6% | 
Cc1cccc(N2CCN(C(=O)c3cc4c(=O)[nH]c5ccccc5c4n3C)CC2)c1C |  | 18.4 µM (active)
O=C(COC(=O)c1ccc(F)c(S(=O)(=O)N2CCOCC2)c1)NCc1ccc2c(c1)OCO2 |  | inactive
O=C(O)c1ccc(/C=N/NC(=S)NCc2ccccc2)cc1 | 5.08% | 
O=C(Nc1ccc(NC(=O)c2ccccc2F)cc1)c1ccccc1F | -12.9% | 
COc1ccc(Nc2ccc3ccccc3c2)cc1 | -8.39% | 

SMILES | activity change, negative = growth inhibition | Potency
CS(=O)(=O)c1cccc(-c2ccc3nncn3c2)c1 | 11.7% | 
CCCNC(=O)CCC(=O)N1Cc2ccccc2Oc2ncccc21 | -11.4% | 
CCN1C(=NCC(C)C)N[C@@H](CCc2ccccc2)[C@H](C(=O)NCC(C)C)[C@H]1C |  | 13 µM (active)
O=C(Nc1cc(F)ccc1F)c1ccc2c(=O)n3c(nc2c1)CCC3 | -14.7% | 
CCCCCN(C(=O)CCC(=O)OCC(=O)NC1CCC(C)CC1)c1c(N)n(CCCC)c(=O)[nH]c1=O (centres undefined) | -3.19% | 
COc1cccc(NC(=O)c2cc(S(=O)(=O)N3CCc4ccccc43)cn2C)c1 | 1.38% | 
CC(=O)Nc1ccc(S(=O)(=O)NC(C)C(=O)OCCOc2ccc(F)cc2)cc1 (centres undefined) | -20.5% | 
Cc1ccc(NC(=O)C2CC2c2ccccc2)cc1 (centres undefined) | -15.6% | 
O=C1Nc2ccc([N+](=O)[O-])cc2C1=Nc1cccc(CO)c1 |  | 16.4 µM (active)
Cc1ccc(NC(=O)C2(N3CCC3=O)CCCCC2)cc1 | 2.09% | 
COc1ccc(N=Cc2c(O)[nH]c3ccccc23)cc1OC | -29% | 
CC(C)(CCl)C(=O)Nc1ccc(Sc2ccc(F)cc2)cc1 |  | 5.8 µM (active)
CCc1cc2c(cc3c(=O)n(CC(=O)N4CCN(c5cc(Cl)ccc5C)CC4)ncn32)s1 | -19.2% | 
COc1ccc(/C=C/c2nnc(NC(=O)C(C)C)s2)cc1 | -1.28% | 
CC(=O)NC(CC(=O)Nc1nc(-c2ccccc2)c(C(C)=O)s1)c1ccccc1 (centres undefined) | -14.9% | 
COc1cc(CN2CCC(n3nccc3NC(=O)CCCc3ccccc3)CC2)ccc1O | -29.8% | 
CC(=O)N1CC(=O)N(CC(=O)Nc2ccc(Br)cc2)C1=S | -13.4% | 
CN(C(=O)CSc1nnc(-c2c[nH]c3ccccc23)o1)C1CCS(=O)(=O)C1 (centres undefined) | 0.592% | 
O=C(CN1CCN(S(=O)(=O)c2ccc3ccccc3c2)CC1)NC(=O)NC1CCCCC1 | -16.3% | 
COc1cc(NC(=O)CSC(=S)N2CCCC2)c(OC)cc1Cl |  | 29.1 µM (active)
CC(C)=C1C2CCC1C1C(=O)N(NC(=O)c3ccco3)C(=O)C21 (centres undefined) | 1.68% | 
CC(NC(=O)C(C)(C)C)C(c1cccs1)N1CCN(Cc2ccccc2)CC1 (centres undefined) |  | 20.6 µM (active)
CCC(C)C(NC(=O)C1CCC(=O)N1C(=O)OCc1ccccc1)C(=O)NC(C(=O)N1CCCC1C(N)=O)C(C)CC (centres undefined) | 3.18% | 
CC(=O)N1CCN(CC(C)(C)NS(=O)(=O)c2ccc(C)cc2)CC1 | -13.6% | 
Fc1cccc(Cc2noc(CN3CCN(c4cnccn4)CC3)n2)c1 | 1.52% | 
O=C(Cc1ccccc1)NCc1ccc(F)cc1 | -7.47% | 

SMILES | activity change, negative = growth inhibition | Potency
O=C(O)C1CCC(CNS(=O)(=O)c2ccc(Br)cc2)CC1 (centres undefined) | 0.756% | 
Cc1cc(C(C)(C)C)n2nc(C)c(-c3ccccc3)c2n1 | -11.6% | 
CC(C)NC(=O)N1Cc2cc(C(=O)NCC(F)(F)F)nc(-c3cccc(-c4cc5ccccc5o4)c3)c2[C@@H]1CCO |  | 18.4 µM (active)
Cc1ccc(/C=N/NC(=S)Nc2cccc(S(=O)(=O)N(C)C)c2)o1 |  | 4.61 µM (active)
COc1cc2c(-c3ccc4c(c3)OCO4)c(-c3ccsc3)oc(=O)c2cc1OC |  | 16.4 µM (active)
Oc1ccc(/C=N/Nc2ccc(C(F)(F)F)cn2)cc1O |  | 2.91 µM (active)
CCc1cccc(NC(=S)N(CCN(C)C)C2CCN(C(C)C)CC2)c1 | -24% | 
Cc1ccc(/C=N/NC(=S)NC2CCCCC2)o1 |  | 14.6 µM (active)
Cn1c(=O)c2c(ncn2CC(=O)N/N=C/c2cn[nH]c2-c2ccc(F)cc2)n(C)c1=O | -11% | 
CCOC(=O)c1cn(CC)c2cc(F)c(F)cc2c1=O | 1.13% | 
C/C(=N/N1CCN(Cc2cccc3ccccc23)CC1)c1cccnc1 | -12.8% | 
CC(Sc1nncn1C)C(=O)NCCC1=CCCCC1 (centres undefined) | -1.08% | 
Cc1ccn2c(Nc3ccc4c(c3)OCCO4)c(-c3ccc(C)s3)nc2c1 | -13.7% | 
CC(=O)c1cccc(NC(=O)Nc2ccc(C)cc2)c1 | 4.63% | 
COc1ccccc1C(=O)NC(=S)Nc1ccccc1N1CCCCC1 | -23.6% | 
CC(C)c1nnc(NC(=O)C2CC(=O)N(CCc3ccc(F)cc3)C2)s1 (centres undefined) | 7.52% | 
CN(c1ccccc1)S(=O)(=O)c1ccc2[nH]c(=O)[nH]c2c1 | -4.05% | 
COc1cccc(C2Nc3cccc4cccc(c34)N2)c1 | -4.51% | 
COCCNC(=O)c1ccc(N2CCC3(CC2)OCCO3)c([N+](=O)[O-])c1 | -2.95% | 
CC1CCN(S(=O)(=O)c2ccc3c(c2)n(C)c(=O)n3C)CC1 | 0.293% | 
Cc1nc2sc3c(c2c(=O)n1NC(=O)CCl)CCCC3 | 17.3% | 
C/C(=N\N1CCN(Cc2ccc(C)cc2)CC1)c1ccco1 | -26.3% | 
COc1ccc(-n2nc(C(=O)NCCc3ccc(Cl)cc3)c3c4ccccc4n(C)c3c2=O)cc1Cl |  | 3.66 µM (active)
c1ccc(CCc2ccccn2)cc1 | -4.92% | 
Cc1ccc(Cl)cc1N1CCN(C(=O)c2cccn3c(=O)c4cc(Cl)ccc4nc23)CC1 | -6.7% | 
CCOC(=O)Cn1c(O)c(N=NC(=O)CNC(=O)Cc2ccccc2)c2ccccc21 | -17.9% | 

SMILES | activity change, negative = growth inhibition | Potency
CCOc1ccc(CCN2C(=O)c3cccnc3C2=O)cc1OCC | 1.97% | 
COc1ccc(Nc2nnc(C)c3ccccc23)cc1 | 2.95% | 
O=C(OCC1OC(Oc2ccc(O)cc2)C(O)C(O)C1O)c1ccccc1 (centres undefined) | -20% | 
O=C(CC1Oc2ccccc2NC1=O)NCCCN1CCN(Cc2ccccc2)CC1 (centres undefined) | 12% | 
O=C(CN1CCC(NC(=O)Nc2ccccc2)CC1)Nc1cccc([N+](=O)[O-])c1 | 6.65% | 
CCCn1nc(C(=O)NNC(=O)CSCC(=O)Nc2cc(C)on2)c2ccccc2c1=O | -12.3% | 
c1ccc(CNc2ncncc2-c2cccnc2)cc1 | -1.78% | 
NCCCNCCCCN(CCCN)/[N+]([O-])=N/O |  | 13.3 µM (active)
CCn1c(SC(C)C(=O)Nc2ccc(N3CCOCC3)cc2)nnc1-c1ccco1 (centres undefined) | -14.6% | 
Cc1ccc(OCC(=O)Nc2ccc(NC(=O)c3cccs3)cc2)c(C)c1 | -14% | 
O=C1CC(c2c(F)cccc2Cl)C(n2cncn2)C(O)=C1C1NCCc2ccccc21 (centres undefined) | 1.98% | 
O=C1NNC(c2ccccc2)=N/C1=C\c1ccc(Cl)cc1 | 8.6% | 
COc1ccc(CNC(=O)C2=Cc3cccc(OC)c3OC2)cc1OC | -8.55% | 
Cc1ccc(C(=O)Nc2ccc3[nH]c(=O)c(=O)[nH]c3c2)cc1 | 26.4% | 
COc1ccc(NC(=S)N2CCCC(CO)C2)c(OC)c1 (centres undefined) | -6.69% | 
COc1ccc([C@H]2N[C@]3(CCCN(Cc4ccco4)C3=O)[C@H]3C(=O)N(C)C(=O)[C@@H]23)cc1 | -16.7% | 
CCc1nnc(NC(=O)c2cc(S(=O)(=O)N3CCN(CC)CC3)ccc2Cl)s1 | 4.17% | 
Cc1ccc(Nc2nc(CSc3nnc(-c4ccncc4)n3-c3ccccc3C)cs2)cc1 |  | 13 µM (active)
COc1cccc(-n2ccn(CC(=O)NCc3ccc(C)cc3)c(=O)c2=O)c1 | -1.42% | 
CCOCCC(=O)Nc1ccc2c(c1)c(=O)n(C)n2-c1ccc2ccccc2c1 |  | 1.46 µM (active)
Cc1ccc2c(c1)NC(=O)[C@@]1(C)[C@@H](c3ccccc3)[C@H]3COc4ccc(Cl)cc4[C@@H]3N1C2=O |  | 25.9 µM (active)
CCCC(=O)N1CCC(CCC(=O)NC2CC2)CC1 | 12.6% | 
COCCn1c(CN2CCC(Cc3ccccc3)CC2)nc2c1c(=O)n(C)c(=O)n2C |  | 8.2 µM (active)
Cc1ccc(S(=O)(=O)N(C)C)cc1NC(=O)CN1c2cccc3cccc(c23)S1(=O)=O | -24.2% | 
COc1ccc(/C=N\NC(=O)c2sc(N)nc2C)cc1OC | -28.3% | 
CC(NC(=O)c1ccco1)C(=O)Nc1nc(-c2ccccn2)cs1 (centres undefined) |  | 5.8 µM (active)

Source: PubChem BioAssay AID686979 (National Center for Advancing Translational Sciences (NCATS), 2013)
